# Test results from the supplement of paper PMC8253809.
# “And” between values parts separate entries of the source, which are not always exact repeats. Equal entries are not always repeated.
# Columns and labels:
# Experiment in all cases: growth inhibition (% activity, log2 RLU normalised to DMSO / staurosporine); higher = more growth inhibition
# Conditions in all cases: 33 µM
# DIPGX29 = test system: DIPGX29 (H3.3 K27M diffuse intrinsic pontine glioma line)
# Summary of the method: (§1)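 Approved drugs were tested in triplicate at a single final concentration of about 33 μM for 7 days at 37 °C, 5% CO2, on pHGG cell lines and H9-derived neural stem cells. Readout was CellTiter-Glo luminescence, log2-transformed and scaled per plate to % activity between solvent and positive control wells. The median over replicates gives the growth-inhibition value.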
# DIPGX37 = test system: DIPGX37 (H3.3 K27M diffuse intrinsic pontine glioma line)
# Summary of the method: as §1
# DIPGX7 = test system: DIPGX7 (H3.3 K27M diffuse intrinsic pontine glioma line)
# Summary of the method: as §1
# DIPGX9 = test system: DIPGX9 (diffuse intrinsic pontine glioma line)
# Summary of the method: as §1
# HGGX39 = test system: HGGX39 (paediatric high-grade glioma line)
# Summary of the method: as §1
# HGGX6 = test system: HGGX6 (H3.3 G34R paediatric high-grade glioma line)
# Summary of the method: as §1
# HNSC = test system: HNSC
# Summary of the method: as §1
# SUDIPGIV = test system: SUDIPGIV (diffuse intrinsic pontine glioma line)
# Summary of the method: as §1
# SUDIPGVI = test system: SUDIPGVI (diffuse intrinsic pontine glioma line)
# Summary of the method: as §1
# SUDIPGXIII = test system: SUDIPGXIII (diffuse intrinsic pontine glioma line)
# Summary of the method: as §1
SMILES,growth inhibition (DIPGX29),growth inhibition (DIPGX37),growth inhibition (DIPGX7),growth inhibition (DIPGX9),growth inhibition (HGGX39),growth inhibition (HGGX6),growth inhibition (HNSC),growth inhibition (SUDIPGIV),growth inhibition (SUDIPGVI),growth inhibition (SUDIPGXIII)
CC(=O)[C@H]1CC[C@H]2[C@@H]3CC=C4C[C@@H](O)CC[C@]4(C)[C@H]3CC[C@]12C,-0.784%,-0.0978%,-1.68%,-0.764%,-1.75%,-0.479%,-2.77%,-1.85%,-0.676%,0.295%
Clc1ccc(COC(Cn2ccnc2)c2ccc(Cl)cc2Cl)c(Cl)c1 (stereo not given),3.52% and 3.73%,2.39% and 1.02%,2.11% and 1.8%,4.24% and 1.75%,8.09% and 4.5%,8.84% and 5.54%,8.12% and 18.4%,11.2% and 18.5%,2.08% and 0.276%,8.9% and 4.15%
CN(C)C/C=C/C(=O)Nc1cc2c(Nc3ccc(F)c(Cl)c3)ncnc2cc1O[C@H]1CCOC1,21.1%,8.76%,29.6%,14.3%,11.5%,47.5%,59.4%,10.9%,-0.744%,0.97%
CC1(C)S[C@@H]2[C@H](NC(=O)[C@H](NC(=O)N3CCNC3=O)c3ccccc3)C(=O)N2[C@H]1C(=O)O,-0.235%,0.459%,-0.00643%,0.298%,1.59%,-0.0472%,-1.56%,-0.88%,-1.06%,-0.815%
Cc1ccc(O)c([C@H](CCN(C(C)C)C(C)C)c2ccccc2)c1,-0.51%,1.21%,-1.14%,1.39%,7.27%,-3.24%,8.98%,2%,1.35%,-1.5%
CC(=O)OCC[N+](C)(C)C,1.68%,3.32%,3.73%,1.49%,1.63%,1.69%,4.52%,1.04%,2.81%,-0.303%
COc1ccc(O)cc1,-0.0157%,0.851%,0.553%,0.0566%,-0.798%,0.118%,0.201%,-3.15%,-3.4%,0.564%
CN(N=O)C(=O)N[C@H]1C(O)O[C@H](CO)[C@@H](O)[C@@H]1O (mixture of isomers),0.875%,2.37%,2.05%,1.8%,0.924%,2.69%,2.82%,1.45%,2.34%,0.628%
CC(C)OC(=O)C(C)(C)Oc1ccc(C(=O)c2ccc(Cl)cc2)cc1,3.79%,2.12%,2.17%,2.82%,2.79%,-3.05%,54.6%,1.24%,2.08%,0.0771%
CN[C@@H]1[C@H](O[C@H]2[C@H](O[C@H]3[C@H](O)[C@@H](O)[C@H](N=C(N)N)[C@@H](O)[C@@H]3N=C(N)N)O[C@@H](C)[C@]2(O)C=O)O[C@@H](CO)[C@H](O)[C@H]1O,0.0944%,-5.46%,0.411%,-1.2%,0.505%,-0.72%,-0.954%,-0.137%,-0.665%,0.85%
NC[C@H](O)c1ccc(O)c(O)c1,1.26%,2.54%,0.579%,1.67%,3.45%,1.96%,-0.629%,1.37%,3.2%,1.73%
CCc1cc2c(cc1CC)CC(NC[C@H](O)c1ccc(O)c3[nH]c(=O)ccc13)C2,-0.957%,-0.915%,0.341%,-1.43%,0.343%,-1.65%,23.5%,1.53%,-4.28%,0.665%
CN(C)CCN(Cc1cccs1)c1ccccn1,1.96%,3.64%,1.81%,0.429%,5.09%,1.78%,2.78%,0.871%,3.63%,0.391%
CO[C@@H]1[C@@H](OC(N)=O)[C@@H](O)[C@H](Oc2ccc3c(O)c(NC(=O)c4ccc(O)c(CC=C(C)C)c4)c(=O)oc3c2C)OC1(C)C,-0.0643%,3.02%,1.66%,0.55%,3.59%,-2.58%,12.1%,4.51%,2%,-0.64%
Cc1ccccc1N1C(=O)c2cc(S(N)(=O)=O)c(Cl)cc2NC1C (stereo not given),-2.6%,0.236%,-3.01%,-0.0701%,-1.7%,-0.825%,-3.02%,-1.65%,-1.57%,-0.324%
C[C@@H]1C[C@H]2[C@@H]3C[C@H](F)C4=CC(=O)C=C[C@]4(C)[C@@]3(F)[C@@H](O)C[C@]2(C)[C@@]1(O)C(=O)CO,2.44%,5.42%,0.269%,4.89%,3.56%,-0.761%,5.26%,-0.633%,0.461%,-1.67%
O=C1C(=O)c2ccccc2C(O)=C1C1CCC(c2ccc(Cl)cc2)CC1 (stereo not given),1.86%,-1.09%,2.26%,2%,1.71%,0.641%,2.01%,3.44%,2.48%,1.82%
CCCOc1ccc(C(=O)OCCN(CC)CC)cc1N,-3.81%,-2.51%,0.125%,-2.19%,6.15%,3.2%,4.12%,-0.212%,-1.94%,0.093%
Cc1nccn1CC1CCc2c(c3ccccc3n2C)C1=O (stereo not given),2.17% and 0.0485%,1.96% and -0.656%,5.12% and 2.92%,1.4% and -0.3%,4.82% and 1.34%,1.68% and -1.02%,3.47% and -2.09%,-0.0678% and -2.33%,2.21% and -0.977%,-0.102% and 0.0786%
Cc1ccc(C(=O)Nc2ccc(CN3CCN(C)CC3)c(C(F)(F)F)c2)cc1C#Cc1cnc2cccnn12,60.2%,59.1%,51.4%,56.7%,56.8%,50%,62.7%,18.6%,6.05%,22.9%
c1ccc(-c2ccc(C(c3ccccc3)n3ccnc3)cc2)cc1 (stereo not given),3.65%,2.9%,5.02%,5.27%,9.63%,5.19%,11.5%,13.7%,2.63%,-0.141%
